Screen size: about 200,000 compounds; about 5,100 (2.5%) were called active.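 The calls were made as follows: active = activation above the screen-wide mean activation plus 3 SD (cut at about 130% in these data); inactive = the rest.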 Many of the other results were omitted from the sample, so actives are more common in it than they were. Where a SMILES comes first, the peptide text is derived from it. [ ]: non-standard residue; d: D form. ξ: configuration not given here. ξM = CSCCC(N)C(=O)O
experiment: STAT1 signaling activators, primary screen, cell-based, HTS, luciferase reporter (AID 932); settings: NIH 3T3 STAT1-luciferase reporter, IFN-gamma, luminescence; at 5.5 µM; active compounds read high; 100% = IFN-gamma alone, no compound;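 also: raw ratio to IFN-gamma control signal so 100% means no change and 0% no light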

Compound	activation (% of control)
O=C(Nc1nc2ccccc2s1)c1ccc2c(c1)OCO2	130% (active)
c1ccc(-n2ncc3c(N4CCCC4)ncnc32)cc1	115% (inactive)
CNC(=O)NC(=O)CSc1nnc(-c2ccc(F)cc2)n1CC1CCCO1 (configuration not stated)	103% (inactive)
O=C(NC1CCCC1)c1ccc(Br)s1	108% (inactive)
CCNc1nc(-c2cc3ccccc3o2)cs1	176% (active)
CCn1nc(C)c(CN2CCN(Cc3ccc(OC)c(C)c3C)C(CCO)C2)c1C (configuration not stated)	98.9% (inactive)
O=c1c(-c2ccccc2)coc2c(CN3CCOCC3)c(O)ccc12	100% (inactive)
O=C(CSc1nnc2ccccn12)c1ccccc1	123% (inactive)
CC[N+]1(CC)CC2=Cc3ccccc3CC2C1 (configuration not stated)	106% (inactive)
Cc1ccc(NC(=O)Nc2cccc(C(F)(F)F)c2)nc1	129% (active)
COc1cccc(CC2(CO)CCCN(CC3=Cc4cc(OC)ccc4OC3)C2)c1 (configuration not stated)	92% (inactive)
CCc1ccc2c(c1)C(c1ccc([N+](=O)[O-])cc1)=NNC(c1ccccc1)=N2	95.2% (inactive)
Cc1n[nH]c(=S)n1/N=C/c1ccc(Br)o1	104% (inactive)
CN(C)c1ccc(C=NCCc2ccc(S(N)(=O)=O)cc2)cc1	101% (inactive)
O=S(=O)(NCCc1ccc(F)cc1)c1cccc2cccnc12	102% (inactive)
Cc1ccc(NN=C2C(=O)OC(C)(C)OC2=O)c(C)c1	132% (active)
CCOc1ccc(CCN2C(=O)c3cccnc3C2=O)cc1OCC	96.9% (inactive)
Clc1cccc(CN2COc3c(cc(Cl)c4cccnc34)C2)c1	94.3% (inactive)
Cc1ccc(S(=O)(=O)N(C)C)cc1NC(=O)c1ccccc1Br	106% (inactive)
COc1ccc(CCn2ccc(O)c(Cc3ccc(Cl)cc3Cl)c2=O)cc1OC	92.6% (inactive)
COC(=O)c1nc2ccccc2s1	103% (inactive)
COc1ccc(/C=N/NC(=O)c2cccc(C(F)(F)F)c2)cc1	105% (inactive)
O=C(COc1ccccc1Cl)Nc1ccc(C(=O)c2ccc(C(=O)O)cc2)cc1	98% (inactive)
O=C(NCCCN1CCN(c2ccc(F)cc2)CC1)Nc1ccc([N+](=O)[O-])cc1	88.3% (inactive)
O=C(CCS(=O)(=O)c1cccc2nsnc12)N1CCN(c2ccccc2F)CC1	106% (inactive)
Cc1ccc(NC(=O)c2sccc2C)cc1[N+](=O)[O-]	138% (active)

Compound	activation (% of control)
NC(=O)c1ccccc1N=Cc1ccc2ccccc2c1	124% (inactive)
O=C(Cc1cccs1)Nc1nnc(C2CC2)s1	90.1% (inactive)
COc1ccc(-n2cnc3cc(NCc4ccco4)ccc32)cc1	137% (active)
CC1CCN(C(=S)c2ccc(-c3ccc(Cl)cc3Cl)o2)CC1	85.7% (inactive)
Cc1ccccc1-c1nnn(CC(=O)c2ccc(S(=O)(=O)N3CCCC3)cc2)n1	96.4% (inactive)
CC1=NN(c2ccccc2)C(=O)C1C(=O)c1ccc([N+](=O)[O-])cc1 (configuration not stated)	94.7% (inactive)
COc1ccc(Cc2nnc(NC(=O)c3cc(OC)c(OC)c(OC)c3)s2)cc1OC	89.1% (inactive)
COc1cc(NC(=O)CSc2nnc3ccc(-c4ccncc4)nn23)cc(OC)c1	104% (inactive)
N#Cc1ccccc1NC(=O)COc1c(Br)cc(Br)c2cccnc12	77.3% (inactive)
O=C(NC1CC1)c1cccc(Br)c1	98.5% (inactive)
COC(=O)c1ccc(CN2CCN(CCCc3ccccc3)C(CCO)C2)cc1 (configuration not stated)	96.7% (inactive)
O=C(NCc1cccnc1)c1cccc(-c2cc3ccccc3oc2=O)c1	97.6% (inactive)
CC(=O)Nc1ccc(Nc2c3ccccc3nc3ccccc23)cc1	137% (active)
O=C1c2ccccc2NC(c2ccc(-c3cccc(Cl)c3)o2)N1O (configuration not stated)	132% (active)
CN(C)c1ccnc2sc(C(=O)c3ccccc3)c(N)c12	153% (active)
O=C1CC(c2cccc(Cl)c2)CC(O)=C1C=Nc1ccccc1 (configuration not stated)	99.6% (inactive)
Cc1ccc(NC(=S)N(CCN2CCCCC2)Cc2ccco2)cc1C	98% (inactive)
CS(=O)(=O)n1nc(-c2ccccc2)nc1NCc1ccco1	102% (inactive)
COC(=O)CNC(=O)C(CCSC)NC(C)=O (configuration not stated) (Ac-[ξM]-Gly-OMe)	99.5% (inactive)
CC(=O)NCC(=O)N(Cc1ccco1)C1(C(=O)NC2CCCC2)CCCCC1	89.9% (inactive)
Cc1ccccc1C(=O)Nc1ccc(N2CCCCCC2)cc1	141% (active)
CC(=O)Nc1ccc(-c2csc(NC(=O)Nc3ccccc3)n2)cc1	95.7% (inactive)
CCn1c(CNS(=O)(=O)c2ccc(Cl)cc2)n[nH]c1=S	94.3% (inactive)
N#Cc1ccccc1NC(=O)c1cccc(COc2ccc(Cl)cc2Cl)c1	132% (active)
COc1ccc(C(C(=O)NC2CCCCC2)N(C(=O)Cc2c[nH]c3ccccc23)c2ccccc2)cc1OC (configuration not stated)	105% (inactive)
CCc1nc(Nc2ccc3nccnc3c2)c2oc3ccccc3c2n1	98.2% (inactive)

— PubChem BioAssay AID932 (The Scripps Research Institute Molecular Screening Center, 2007)
